# In the supplement of paper PMC6522484:
# ± gives the standard deviation of the averaged measurements.
# What was measured:
# DLD1 [1] = assay: cell viability (CellTiter-Glo) relative to plate median (fraction of plate median); higher = more viable cells; conditions: 10 µM, treatment time 24 h
# Procedure, shortened: (§1)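 Each value averages two independent replicates in which the well signal was normalised to the plate median (webcellHTS2, additive, without log transformation). The signal was firefly luciferase or CellTiterGlo luminescence, read on parallel plates with a Tecan F500. The cells were colorectal cancer lines with stable lentiviral TCF/Wnt firefly luciferase reporters in 384-well plates, dosed 24 h after seeding with kinase inhibitor library compounds at a final 10 µM for 24 h.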
# HCT116 [2] = assay: as above; conditions: 10 µM; treatment time 24 h; reporter: TCF4/Wnt
# Procedure, shortened: as §1
# SW480 [3] = assay: as above; conditions: 10 µM; treatment time 24 h; reporter: 7TFP
# Procedure, shortened: as §1
# DLD1 [4] = assay: TCF/Wnt firefly luciferase reporter signal relative to plate median (fraction of plate median); higher = higher Wnt reporter signal; conditions: 10 µM, treatment time 24 h
# Procedure, shortened: as §1
# HCT116 [5] = assay: as above; conditions: 10 µM; treatment time 24 h; reporter: TCF4/Wnt
# Procedure, shortened: as §1
# SW480 [6] = assay: as above; conditions: 10 µM; treatment time 24 h; reporter: 7TFP
# Procedure, shortened: as §1
Structure (SMILES),cell viability (DLD1 [1]; reporter: 7TFP),cell viability (DLD1 [1]; reporter: TCF4/Wnt),cell viability (HCT116 [2]),cell viability (SW480 [3]),TCF/Wnt firefly luciferase reporter signal (DLD1 [4]; reporter: 7TFP),TCF/Wnt firefly luciferase reporter signal (DLD1 [4]; reporter: TCF4/Wnt),TCF/Wnt firefly luciferase reporter signal (HCT116 [5]),TCF/Wnt firefly luciferase reporter signal (SW480 [6])
COc1cc2nccc(Oc3ccc(NC(=O)Nc4cc(C)on4)c(Cl)c3)c2cc1OC [Tivozanib (AV-951)],0.936 ± 0.09,0.997 ± 0.033,1.11 ± 0.021,1.07 ± 0.021,0.755 ± 0.0078,0.726 ± 0.046,1.15 ± 0.099,0.775 ± 0.32
CC(C)n1nc(-c2cc3cc(O)ccc3[nH]2)c2c(N)ncnc21,0.86 ± 0.18,0.984 ± 0.037,0.698 ± 0.067,1.15 ± 0.085,0.557 ± 0.016,0.752 ± 0.0057,0.547 ± 0.061,0.636 ± 0.26
COc1ccc(-c2cc3c(C)nc(N)nc3n([C@H]3CC[C@H](OCCO)CC3)c2=O)cn1,0.889 ± 0.028,0.944 ± 0.028,0.68 ± 0.15,1.1 ± 0.099,0.348 ± 0.096,0.533 ± 0.056,0.591 ± 0.039,0.725 ± 0.043
CNC(=O)c1ccc(C)c(-n2c(C)cc(OCc3ccc(F)cc3F)c(Br)c2=O)c1,1.07 ± 0.057,1.015 ± 0.0071,1.05 ± 0.035,0.868 ± 0.047,1.17 ± 0.24,1.02 ± 0.061,0.81 ± 0.046,1.02 ± 0.11
Nc1cc(C(F)(F)F)c(-c2cc(N3CCOCC3)nc(N3CCOCC3)n2)cn1,0.777 ± 0.073,0.9145 ± 0.0078,0.56 ± 0.069,1.105 ± 0.0071,0.383 ± 0.085,0.75 ± 0.071,0.502 ± 0.057,0.704 ± 0.036
COc1cc2ncnc(Nc3cccc(Cl)c3)c2cc1OC [AG-1478 (Tyrphostin AG-1478)],0.949 ± 0.059,1 ± 0.053,1.12 ± 0.014,0.9395 ± 0.005,0.847 ± 0.03,0.75 ± 0.1,1.015 ± 0.0071,0.962 ± 0.054
c1ccc2c(-c3cnn4cc(-c5ccc(N6CCNCC6)cc5)cnc34)ccnc2c1,0.666 ± 0.25,0.874 ± 0.093,0.62 ± 0.14,0.8895 ± 0.0064,1.02 ± 0.014,1.08 ± 0.18,0.634 ± 0.3,1.35 ± 0.11
Cc1ccc(NC(=O)c2ccc(CN3CCN(C)CC3)cc2)cc1Nc1nccc(-c2cccnc2)n1 [Imatinib (Gleevec)],1.05 ± 0.099,1.035 ± 0.0071,0.993 ± 0.024,0.986 ± 0.011,1.65 ± 0.057,1.55 ± 0.11,1.42 ± 0.23,1.39 ± 0.22
COc1cccc2cc(-c3nc([C@H]4CC[C@H](C(=O)O)CC4)n4ncnc(N)c34)[nH]c12,1.03 ± 0.093,1.02 ± 0.056,0.816 ± 0.0042,1.19 ± 0.11,0.442 ± 0.061,0.449 ± 0.098,0.6105 ± 0.00071,0.83 ± 0.069
CCCS(=O)(=O)Nc1ccc(F)c(C(=O)c2c[nH]c3ncc(-c4ccc(Cl)cc4)cc23)c1F [Vemurafenib (PLX4032)],1.19 ± 0.13,0.976 ± 0.023,1.2 ± 0.05,0.878 ± 0.042,1.14 ± 0.028,0.939 ± 0.015,1.155 ± 0.0071,0.866 ± 0.11
OCCn1cc(-c2cnc3nnn(Cc4ccc5ncccc5c4)c3n2)cn1,1.16 ± 0.035,1.01 ± 0.071,1.09 ± 0.028,0.905 ± 0.029,1.1 ± 0.11,1.07 ± 0.13,1.25 ± 0.028,1.05 ± 0.042
CCc1cnn2c(NCc3ccc[n+]([O-])c3)cc(N3CCCC[C@H]3CCO)nc12,0.985 ± 0.13,1.06 ± 0.021,0.809 ± 0.27,1.34 ± 0.042,0.462 ± 0.029,0.304 ± 0.03,0.128 ± 0.063,0.61 ± 0.33
Cc1ccc(F)c(NC(=O)Nc2ccc(-c3cccc4[nH]nc(N)c34)cc2)c1 [Linifanib (ABT-869)],0.833 ± 0.063,0.948 ± 0.1,0.764 ± 0.03,0.883 ± 0.042,1.05 ± 0.086,1.33 ± 0.31,0.906 ± 0.15,0.872 ± 0.42
O=c1cc(N2CCOCC2)oc2c(-c3ccccc3)cccc12,1 ± 0.092,1.065 ± 0.0071,1.11 ± 0.021,0.963 ± 0.033,1.11 ± 0.078,1.15 ± 0.21,1.62 ± 0.3,1.15 ± 0.05
O=C(NC[C@H](O)CO)c1ccncc1Nc1ccc(I)cc1F,1.15 ± 0.078,1.14 ± 0.071,0.817 ± 0.036,1.14 ± 0.028,1.71 ± 0.46,1.73 ± 0.54,1.18 ± 0.32,2.17 ± 0.11
CC(C)(O)CC(=O)NCCn1ccc2ncnc(Nc3ccc(Oc4cccc(C(F)(F)F)c4)c(Cl)c3)c21,1.04 ± 0.16,1.03 ± 0.089,1.17 ± 0.14,0.959 ± 0.058,1.16 ± 0.15,1.07 ± 0.18,0.902 ± 0.27,0.879 ± 0.5
Cn1cnc(N)c2ncnc1-2 [3-Methyladenine],1.07 ± 0.078,1.11 ± 0.12,1.13 ± 0.014,0.867 ± 0.1,1.17 ± 0.13,1.12 ± 0.11,1.03 ± 0.066,0.733 ± 0.24
Nc1nc(Nc2ccc(S(N)(=O)=O)cc2)nn1C(=O)c1c(F)cccc1F,1.01 ± 0.14,1.05 ± 0.076,0.71 ± 0.11,1.24 ± 0.071,0.811 ± 0.057,1.59 ± 0.69,0.284 ± 0.018,1.09 ± 0.13
O=C(Nc1ccc(OC(F)(F)F)cc1)c1sccc1NCc1ccnc2ccccc12,1.01 ± 0.023,0.924 ± 0.025,1.21 ± 0.035,0.971 ± 0.13,1.08 ± 0.15,0.97 ± 0.085,0.842 ± 0.62,0.864 ± 0.48
Cc1cnc(Nc2ccc(N3CCN(C)CC3)cc2)nc1Nc1cccc(S(=O)(=O)NC(C)(C)C)c1,0.833 ± 0.04,0.912 ± 0.18,0.514 ± 0.17,0.702 ± 0.18,1.37 ± 0.2,2.17 ± 0.035,2.98 ± 0.97,0.613 ± 0.3
COc1cc2c(Oc3ccc4[nH]c(C)cc4c3F)ncnc2cc1OCCCN1CCCC1 [Cediranib (AZD2171)],0.659 ± 0.18,0.769 ± 0.054,0.658 ± 0.02,0.893 ± 0.067,0.968 ± 0.51,0.801 ± 0.32,0.354 ± 0.15,0.699 ± 0.12
Oc1c2ccccc2c2c3c(cccc13)N=N2,1.06 ± 0.099,1.01 ± 0.016,1.12 ± 0.021,0.931 ± 0.016,1.07 ± 0.14,1.18 ± 0.014,1.34 ± 0.23,1.06 ± 0.021
